# Measurements published in PubChem BioAssay (Tox21).
# Calls of active or inactive are those of the source. A call without a number means that no potency is given here. The call rests on the fitted dose curve.
# Biological target: Muscarinic acetylcholine receptor M1 (Homo sapiens) (UniProt P11229)
# Experiment: Cholinergic receptor muscarinic 1 (CHRM1) small molecule agonists, cell-based qHTS assay (AID 1963589); further: nearly all actives have a fitted effect of over 35% in size
# Details: CHRM1-CHO cells, agonist mode, calcium flux fluorescence; series mostly up to 76.8 µM
# Source text: National Center for Advancing Translational Sciences [NCATS]
# Division of Preclinical Innovation [DPI]
# U.S. Environmental Protection Agency [EPA]
# National Institutes of Environmental Health Sciences [NIEHS]
# National Toxicology Program [NTP]
# U.S. Food and Drug Administration [FDA]
# The CHRM1 is a muscarinic receptor. This receptor plays a crucial role in learning and memory processes and has long been identified as a promising therapeutic target for the improvement of cognitive decline in Alzheimer's disease (AD). The CHRM1-CHO cell line stably expressing human muscarinic acetylcholine receptor M1 (CHRM1) can be used for screening agonists and antagonists of interactions between CHRM1 and its ligands. The CHRM1-CHO Calcium Flux Assay is a homogeneous fluorescence-based assay for detecting the intracellular calcium level using FDSS kinetic plate reader system.
# CHRM1-CHO cells were dispensed at 1000 cells/3uL/well in 1536-well black-clear bottom plates using a Multidrop Dispenser. After the assay plates were incubated at a 37 C/5% CO2 incubator for 18 h, 3 uL of Dye Loading Buffer was transferred to the assay plate by a Flying Reagent Dispenser. The assay plates were incubated at 37 C for 1h. For agonist mode, 23 nL of compounds dissolved in DMSO, positive controls or DMSO only was transferred to the assay plate by a pin tool. […] Each test compound was measured at 15 concentrations in three independent runs.
# Muscarinic acetylcholine receptor M1 (Homo sapiens), sequence (P11229 whole entry, looked up): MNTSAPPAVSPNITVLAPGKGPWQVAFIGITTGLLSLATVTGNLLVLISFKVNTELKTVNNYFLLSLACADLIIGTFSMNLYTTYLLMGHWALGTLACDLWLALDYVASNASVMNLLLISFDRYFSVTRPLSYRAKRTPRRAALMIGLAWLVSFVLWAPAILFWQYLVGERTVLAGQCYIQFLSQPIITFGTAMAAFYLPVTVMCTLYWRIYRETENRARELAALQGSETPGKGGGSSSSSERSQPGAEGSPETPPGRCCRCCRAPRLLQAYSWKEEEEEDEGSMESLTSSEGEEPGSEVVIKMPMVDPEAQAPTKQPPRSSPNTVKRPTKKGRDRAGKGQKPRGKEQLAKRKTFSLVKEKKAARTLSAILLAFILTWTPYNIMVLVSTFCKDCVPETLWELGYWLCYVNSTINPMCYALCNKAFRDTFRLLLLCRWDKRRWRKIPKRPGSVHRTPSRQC
row,Compound,Potency
1,Cc1ccc(S(=O)(=O)Oc2ccc(N=Nc3ccc(-c4ccc(N=Nc5c(O)ccc6cc(S(=O)(=O)O)cc(S(=O)(=O)O)c56)c(C)c4)cc3C)cc2)cc1,inactive
2,CNC(=S)N(C)C,inactive
3,[O-]/[N+](=N\O)c1ccccc1,inactive
4,OCCOCCOCCO,inactive
5,O=C1CCc2ccccc2O1,inactive
6,CCCCCCCCO,inactive
7,CCCCC(CC)COC(=O)CCCCC(=O)OCC(CC)CCCC (stereo not given),inactive
8,CC1(C)CC(N)CC(C)(CN)C1 (stereo not given),inactive
9,COC(C)COC(C)COC(C)CO (stereo not given),inactive
10,Oc1ccc(Cl)cc1Cc1cc(Cl)ccc1O,inactive
11,C=CC(=O)OCCCC,inactive
12,O=Nc1ccc(O)cc1,inactive
13,CC(C)=CCO,inactive
14,CCCCCCCCCCCCCCCC[N+](C)(C)Cc1ccccc1,inactive
15,CN(C)CCCN,inactive
16,Cn1c([N+](=O)[O-])cnc1COC(N)=O,inactive
17,O=C1CCCC1,inactive
18,Oc1ccc(O)cc1,inactive
19,Oc1ccc2ccccc2c1N=Nc1ccccc1,inactive
20,CCCCCCCCCCCCCO,inactive

row,Compound,Potency
1,Nc1ccc(Cl)cc1Cl,inactive
2,CC(=O)C(C)C,inactive
3,CC(C)CC(C)CC(O)CC(C)C (stereo not given),inactive
4,NCCS(=O)(=O)O,inactive
5,CC(C)CCCCCCCOC(=O)CCCCC(=O)OCCCCCCCC(C)C,inactive
6,Cc1ccccc1Cl,inactive
7,CC(C)[C@@H]1CC[C@@H](C)C[C@H]1O,inactive
8,CCCCC(CC)COC(=O)/C=C/c1ccc(OC)cc1 (stereo not given),inactive
9,Cc1ccc2c(n1)Oc1ccc(C(C)C(=O)OCC(=O)N(C)C)cc1C2 (stereo not given),inactive
10,CN1C(=O)CC[C@H]1c1cccnc1,inactive
11,c1ccc2cc3ccccc3cc2c1,inactive
12,CCCCCCCC/C=C\CCCCCCCC(=O)O,inactive
13,O=C1C(c2[nH]c3ccccc3c2O)=Nc2ccccc21,inactive
14,C=CC(C)(CCC=C(C)C)OC(C)=O (stereo not given),inactive
15,CCCC(=O)O,inactive
16,O=C(Nc1ccccc1SSc1ccccc1NC(=O)c1ccccc1)c1ccccc1,inactive
17,CC1=C(/C=C/C(C)=C/C=C/C(C)=C/C(=O)Nc2ccc(O)cc2)C(C)(C)CCC1,inactive
18,O=C1OC(c2ccc(O)cc2)(c2ccc(O)cc2)c2ccccc21,inactive
19,O=C(O)Cc1c[nH]c2ccccc12,inactive
20,CC(=O)c1ccccc1,inactive
